Results: PubChem BioAssay (Tox21)
Several values for one entry are separate records, joined by “and”; a condition that tells them apart may be missing. Identical values can stand only once. Results filed as inconclusive are left out. Some compounds were tested as several samples or in several runs, with calls that do not always agree. Activity calls are given as the source filed them. Calls come from the whole dose curve; as a rule, active = well fitted curve in the direction sought with a large enough effect in the repeat runs; inconclusive = weak or mixed curves; inactive = no such curve, though single readings can be large; an effect the other way counts as inactive or inconclusive.

Columns and labels:
[1] = qHTS RealTime-Glo MT Cell Viability Assay in HepG2 cells - 40 hour (AID 1224870); note: nearly all actives have a fitted effect of over 50% in size; note: potency is the fitted concentration of half-maximal effect
Procedure, shortened: (§1)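 Real-time viability: cells seeded at 600 per well together with NanoLuc and cell-permeant prosubstrate, compounds added after 5 h incubation. Luminescence tracked at 0, 8, 16, 24, 32 and 40 h of exposure.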

[2] = A CellTox Green Cytotoxicity Assay to monitor cytotoxicity in HEK293 cells - 40 hour (AID 1224871); note: nearly all actives have a fitted effect of over 45% in size; note: potency is the fitted concentration of half-maximal effect
Procedure, shortened: (§2)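 Dead-cell fluorescence measured kinetically: asymmetric cyanine dye, HEK293, 600 cells/well, 5 h settle, 23 nL cpd/DMSO, 37 C, reads 0–40 h every 8 h.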

[3] = qHTS RealTime-Glo MT Cell Viability Assay in HEK293 cells - 16 hour (AID 1224872); note: nearly all actives have a fitted effect of over 50% in size; note: potency is the fitted concentration of half-maximal effect
Procedure, shortened: (§3)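 Nonlytic real-time viability readout: viable cells convert prosubstrate to NanoLuc substrate, giving luminescence proportional to live cell number. HEK293, 600 cells/well, compound added after 5 h, continuous culture at 37 C.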

[4] = qHTS RealTime-Glo MT Cell Viability Assay in HepG2 cells - 8 hour (AID 1224873); note: nearly all actives have a fitted effect of over 55% in size
Procedure, shortened: as §1

[5] = qHTS RealTime-Glo MT Cell Viability Assay in HEK293 cells - 40 hour (AID 1224874); conditions: RealTime-Glo luminescence; max response: stronger effect = lower value; note: nearly all actives have a fitted effect of over 50% in size; note: potency is the fitted concentration of half-maximal effect
Procedure, shortened: (§4)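 600 HEK293 cells per well, dispensed already mixed with RealTime-Glo MT reagents. Compound dosing came 5 h later. The same wells were read for luminescence at 0, 8, 16, 24, 32 and 40 h of exposure at 37 C.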

[6] = A CellTox Green Cytotoxicity Assay to monitor cytotoxicity in HEK293 cells - 24 hour (AID 1224875); note: series mostly up to about 77 µM; nearly all actives have a fitted effect of over 45% in size
Procedure, shortened: as §2

[7] = qHTS RealTime-Glo MT Cell Viability Assay in HepG2 cells - 32 hour (AID 1224877); note: nearly all actives have a fitted effect of over 55% in size; note: potency is the fitted concentration of half-maximal effect
Procedure, shortened: (§5)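 Luminescence read-out: viable HepG2 cells reduce a prosubstrate to a NanoLuc substrate, giving a signal proportional to live cell number. Reads taken at 0, 8, 16, 24, 32 and 40 h of compound exposure at 37 C.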

[8] = A CellTox Green Cytotoxicity Assay to monitor cytotoxicity in HepG2 cells - 40 hour (AID 1224879); note: nearly all actives have a fitted effect of over 40% in size; note: potency is the fitted concentration of half-maximal effect
Procedure, shortened: (§6)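 First, HepG2 cells (600/well) mixed with reagent were plated; second, after 5 h at 37 C they received compounds via pintool; third, fluorescence was measured at 0 h through 40 h at 8 h intervals.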

[9] = qHTS RealTime-Glo MT Cell Viability Assay in HEK293 cells - 0 hour (AID 1224880); note: top concentration of the series differs between compounds; nearly all actives have a fitted effect of over 45% in size
Procedure, shortened: as §4

[10] = A CellTox Green Cytotoxicity Assay to monitor cytotoxicity in HEK293 cells - 32 hour (AID 1224881); note: nearly all actives have a fitted effect of over 40% in size; note: potency is the fitted concentration of half-maximal effect
Procedure, shortened: as §2

[11] = A CellTox Green Cytotoxicity Assay to monitor cytotoxicity in HepG2 cells - 0 hour (AID 1224882); note: nearly all actives have a fitted effect of over 35% in size
Procedure, shortened: as §6

[12] = A CellTox Green Cytotoxicity Assay to monitor cytotoxicity in HepG2 cells - 32 hour (AID 1224883); note: nearly all actives have a fitted effect of over 50% in size; note: potency is the fitted concentration of half-maximal effect
Procedure, shortened: as §6

[13] = A CellTox Green Cytotoxicity Assay to monitor cytotoxicity in HEK293 cells - 8 hour (AID 1224884); note: nearly all actives have a fitted effect of over 35% in size; note: potency is the fitted concentration of half-maximal effect
Procedure, shortened: as §2

[14] = qHTS RealTime-Glo MT Cell Viability Assay in HepG2 cells - 16 hour (AID 1224885); note: nearly all actives have a fitted effect of over 50% in size; note: potency is the fitted concentration of half-maximal effect
Procedure, shortened: as §5

[15] = qHTS RealTime-Glo MT Cell Viability Assay in HEK293 cells - 24 hour (AID 1224886); note: nearly all actives have a fitted effect of over 50% in size; note: potency is the fitted concentration of half-maximal effect
Procedure, shortened: as §3

[16] = qHTS RealTime-Glo MT Cell Viability Assay in HEK293 cells - 8 hour (AID 1224887); note: nearly all actives have a fitted effect of over 50% in size; note: potency is the fitted concentration of half-maximal effect
Procedure, shortened: as §4

[17] = A CellTox Green Cytotoxicity Assay to monitor cytotoxicity in HEK293 cells - 16 hour (AID 1224888); note: nearly all actives have a fitted effect of over 35% in size
Procedure, shortened: as §2

[18] = qHTS RealTime-Glo MT Cell Viability Assay in HepG2 cells - 0 hour (AID 1224889); note: nearly all actives have a fitted effect of over 50% in size; note: potency is the fitted concentration of half-maximal effect
Procedure, shortened: as §5

[19] = A CellTox Green Cytotoxicity Assay to monitor cytotoxicity in HepG2 cells - 16 hour (AID 1224876); note: nearly all actives have a fitted effect of over 45% in size
Procedure, shortened: as §6

[20] = A CellTox Green Cytotoxicity Assay to monitor cytotoxicity in HepG2 cells - 24 hour (AID 1224878); note: nearly all actives have a fitted effect of over 45% in size; note: potency is the fitted concentration of half-maximal effect
Procedure, shortened: as §6
% is set by controls: 0 for no effect and ±100 for the full control effect.

N#Cc1cc(Br)c(O)c(Br)c1
inactive: Potency [1] | Potency [2] | Potency [3] | Potency [4] | max response [5] -28.3% and -19.4% | Potency [6] | Potency [7] | Potency [8] | Potency [9] | Potency [10] | Potency [11] | Potency [12] | Potency [13] | Potency [14] | Potency [15] | Potency [16] | Potency [17] | Potency [18]

Nc1cccnc1
inactive: Potency [1] | Potency [2] | Potency [3] | Potency [4] | max response [5] 2.11% and -8.29% | Potency [19] | Potency [7] | Potency [20] | Potency [8] | Potency [10] | Potency [11] | Potency [12] | Potency [13] | Potency [14] | Potency [15] | Potency [16] | Potency [17] | Potency [18]

CC(C)C(=O)OCC(C)(C)C(OC(=O)C(C)C)C(C)C (centres undefined)
inactive: Potency [1] | Potency [2] | Potency [3] | Potency [4] | max response [5] -10.2% and 4.91% | Potency [6] | Potency [7] | Potency [20] | Potency [8] | Potency [9] | Potency [10] | Potency [11] | Potency [12] | Potency [13] | Potency [14] | Potency [15] | Potency [16] | Potency [17] | Potency [18]

CCN(CC)N=O
inactive: Potency [1] | Potency [2] | Potency [3] | Potency [4] | max response [5] -2.46% and 23.7% | Potency [19] | Potency [7] | Potency [20] | Potency [8] | Potency [10] | Potency [11] | Potency [12] | Potency [13] | Potency [14] | Potency [15] | Potency [16] | Potency [17] | Potency [18]

CCCCCCOC(=O)c1ccccc1C(=O)OCCCCCC
inactive: Potency [1] | Potency [2] | Potency [3] | Potency [4] | max response [5] -22.3% | Potency [6] | Potency [7] | Potency [20] | Potency [8] | Potency [9] | Potency [10] | Potency [11] | Potency [12] | Potency [13] | Potency [14] | Potency [15] | Potency [16] | Potency [17] | Potency [18]

CCCCCc1cc(O)cc(O)c1
inactive and 43.6 µM (active): Potency [14]
inactive and 49 µM (active): Potency [1] | Potency [7]
active: Potency [3] 24.5 µM | Potency [5] 24.5 µM | Potency [15] 38.9 µM | Potency [16] 24.5 µM
inactive: Potency [6] | Potency [19] | Potency [10] | Potency [11] | Potency [13] | Potency [17] | Potency [18]

CC(C)Oc1cc(-n2nc(C(C)(C)C)oc2=O)c(Cl)cc1Cl
active: Potency [5] 34.7 µM | Potency [15] 30.9 µM
682 nM (active) and inactive: Potency [2]
608 nM (active) and inactive: Potency [10]
inactive: Potency [1] | Potency [4] | Potency [19] | Potency [7] | Potency [8] | Potency [9] | Potency [11] | Potency [12] | Potency [13] | Potency [14] | Potency [18]

CCC(C)c1ccc(O)cc1 (centres undefined)
inactive: Potency [1] | Potency [3] | Potency [4] | max response [5] -20.1% and -0.111% | Potency [7] | Potency [11] | Potency [14] | Potency [15] | Potency [16] | Potency [18]
active: Potency [2] 49.4 µM and 43.6 µM | Potency [20] 43.6 µM | Potency [8] 43.6 µM | Potency [10] 43.6 µM | Potency [12] 43.6 µM

C#CCOS(=O)OC1CCCCC1Oc1ccc(C(C)(C)C)cc1 (centres undefined)
active: Potency [2] 21.9 µM | Potency [3] 17.4 µM and 19.5 µM | Potency [5] 7.77 µM and 21.9 µM | Potency [15] 15.5 µM and 19.5 µM | Potency [16] 17.4 µM
inactive: Potency [1] | Potency [19] | Potency [20] | Potency [8] | Potency [9] | Potency [10] | Potency [11] | Potency [12] | Potency [13] | Potency [17] | Potency [18]

Brc1ccc(Oc2cc(Br)c(Br)cc2Br)c(Br)c1
active: Potency [5] 43.6 µM | Potency [15] 38.9 µM
inactive: Potency [1] | Potency [2] | Potency [4] | Potency [6] | Potency [7] | Potency [8] | Potency [10] | Potency [11] | Potency [12] | Potency [13] | Potency [14] | Potency [16] | Potency [17] | Potency [18]

Cc1c(COC(=O)[C@@H]2[C@H](/C=C(\Cl)C(F)(F)F)C2(C)C)cccc1-c1ccccc1
active: Potency [5] 19.1 µM | Potency [15] 21.4 µM
inactive: Potency [1] | Potency [2] | Potency [4] | Potency [6] | Potency [19] | Potency [7] | Potency [20] | Potency [8] | Potency [9] | Potency [10] | Potency [11] | Potency [12] | Potency [13] | Potency [14] | Potency [16] | Potency [17] | Potency [18]

CCC(=O)O[C@H]1CC[C@H]2[C@@H]3CCC4=CC(=O)CC[C@]4(C)[C@H]3CC[C@]12C
49 µM (active) and inactive: Potency [8]
active: Potency [2] 19.5 µM and 21.3 µM | Potency [3] 21.9 µM and 23.9 µM | Potency [5] 19.5 µM and 23.9 µM | Potency [10] 19.5 µM and 19 µM | Potency [12] 43.6 µM | Potency [15] 21.9 µM and 23.9 µM | Potency [16] 38.9 µM | Potency [18] 7.76 µM
inactive: Potency [1] | Potency [4] | Potency [7] | Potency [11] | Potency [14]
34.7 µM (active) and inactive: Potency [13]

CCOC(=O)C(C)OC(=O)c1cc(Oc2ccc(C(F)(F)F)cc2Cl)ccc1[N+](=O)[O-] (centres undefined)
inactive: Potency [1] | Potency [2] | max response [5] -24.2% | Potency [6] | Potency [7] | Potency [20] | Potency [8] | Potency [10] | Potency [11] | Potency [12] | Potency [13] | Potency [14] | Potency [17] | Potency [18]
30.7 µM (active) and inactive: Potency [15]
active: Potency [3] 30.7 µM | Potency [16] 30.7 µM
